# FID counter – fluorescent intercalator displacement, NS3 helicase counter-screen; DNA fluorescent intercalator displacement, fluorescence; inhibition, % at 7.9 µM; actives 0.17% (n = 290,000); AID 1845; in the data active = inhibition above about 37%;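 also: 0% = vehicle and 100% = reference compound; higher means more ethidium bromide displaced from hairpin DNA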
# MEKK3 PB1 HTS – modulators (inhibitors or enhancers) of MEK5 binding to human MEKK3 PB1 domain | actives 1.4% (n = 290,000) | bead-based flow cytometry, Alexa488-MEK5 binding to MEKK3; actives lie on both sides; 0 = blocked by unlabeled MEK5, 100 = vehicle | binding response (% of control), % at 10 µM | Q99759;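 active = binding response more than 3 SD above or below the average of its plate-row segment, actives on both sides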;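 also: Alexa488 bead fluorescence after subtracting the streptavidin-only scavenger bead signal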
# MEKK2mut PB1 HTS – signal of MEK5 binding to mutant human MEKK2 PB1 domain; bead flow cytometry, Alexa488-MEK5 binding to MEKK2 mutant; percent response, % at 10 µM; actives 0.35% (n = 290,000); AID 1530; in the data active = percent response above about 24%, passing the limit was not always enough
# MEKK2wt PB1 HTS – raises or lowers MEK5 binding to wildtype human MEKK2 PB1 domain | AID 1531 | Q9Y2U5 | actives 1.1% (n = 290,000) | bead flow cytometry, Alexa488-MEK5 binding to MEKK2 WT; actives lie on both sides | binding response (% of control), % at 10 µM; in the data active = binding response below about 67% or above about 130%
# dFosB act – activators of mouse delta FosB homodimer; P13346; purified delta FosB, TAMRA-CDK5 oligo fluorescence polarization; percent of positive-control signal above neutral wells; activation, % at 25 µM; actives 0.99% (n = 340,000); AID 493131;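 active = mean activation above about 17%, with every replicate also reaching it, limit read from the data, passing the limit was not always enough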
# Target sequence (P13346 whole entry, looked up): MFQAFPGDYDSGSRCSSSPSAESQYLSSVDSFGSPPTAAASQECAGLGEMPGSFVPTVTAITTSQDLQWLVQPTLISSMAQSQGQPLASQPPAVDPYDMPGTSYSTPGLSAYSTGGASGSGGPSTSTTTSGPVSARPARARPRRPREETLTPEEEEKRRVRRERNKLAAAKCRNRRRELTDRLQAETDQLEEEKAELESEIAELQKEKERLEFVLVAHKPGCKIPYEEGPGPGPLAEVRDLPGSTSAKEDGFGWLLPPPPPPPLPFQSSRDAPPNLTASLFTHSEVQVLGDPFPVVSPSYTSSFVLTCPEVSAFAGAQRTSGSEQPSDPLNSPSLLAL
# MEKK2wt confirm – raises or lowers MEK5 binding to wildtype human MEKK2, retest | shares compounds with MEKK3 PB1 HTS | actives 2.4% (n = 5,900) | binding response (% of control), % at 10 µM | bead flow cytometry, Alexa488-MEK5 binding to MEKK2 WT; actives lie on both sides | AID 1892; in the data active = binding response below about 16% or above about 210%; inactive = in between
# MEKK2mut confirm – signal of MEK5 binding to mutant human MEKK2, retest; percent response, % at 10 µM; shares compounds with MEKK3 PB1 HTS; bead flow cytometry, Alexa488-MEK5 binding to MEKK2 mutant; actives 2% (n = 5,900); AID 1893; in the data active = percent response mostly above about 71%, no sharp cut-off; inactive = mostly below about 38%;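 also: higher means compound restores mutant binding toward wildtype level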
# MEKK3 confirm – MEKK3-MEK5 PB1 inhibition, single concentration confirmation | shares compounds with MEKK3 PB1 HTS | actives 1.8% (n = 5,900) | AID 1894 | bead flow cytometry, Alexa488-MEK5 binding to MEKK3; stronger effect = lower value | binding response (% of control), % at 10 µM;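 active = binding response below 72% of control, or above a set upper limit, though filed actives all read lower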;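 also: 100% = DMSO only wells and 0% = binding blocked by excess unlabeled MEK5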
# * marks the source's active call; other numbers are inactive results; . = no result shown; [ ] = remark or other dose. Compounds with a hit are over-represented: about 2.9% of the library has one in this group of screens.
SMILES,FID counter,MEKK3 PB1 HTS,MEKK2mut PB1 HTS,MEKK2wt PB1 HTS,dFosB act,MEKK2wt confirm,MEKK2mut confirm,MEKK3 confirm
COc1ccc(OC)c(C(=O)NC(CC(N)=O)c2ccc(NCCOc3ccccc3)c([N+](=O)[O-])c2)c1 (stereo unspecified),-8,102,-5,95,-4,.,.,.
Cc1ccccc1Nc1nc(N)nc(CSc2nc3ccccc3s2)n1,-30,92,-2,89,0,.,.,.
CCOc1ccc(CNC(=O)CCCC(=O)n2ncc3cc(C)ccc32)cc1,-32,100,-1,102,-6,.,.,.
COc1ccccc1NC(=O)Cn1ncc2c1-c1ccccc1OC2,-11,114,7,113,-7,.,.,.
O=C(CNC(=O)c1ccccc1)OCC(=O)c1ccc(Cl)s1,.,.,.,.,7,.,.,.
O=C(NC1CCCCC1)C1CCCN(S(=O)(=O)c2cccc3cccnc23)C1 (stereo unspecified),-27,129*,27,115,0,106,6,104
CCOC(=O)C1CCN(S(=O)(=O)c2ccc(OC)c(Cl)c2Cl)CC1,-1,82*[inhibitor],-5,88,-9,103,2,102
COC(=O)CCC(=O)OC1(C)C(=O)C=C2C=C(C3CC3)N(CCN3CCOCC3)C=C2C1=O (stereo unspecified),.,119,4,143*,1,108,6,104
O=C(CC(Nc1ccccc1Cl)C(=O)O)c1ccccc1 (stereo unspecified),0,130*,1,113,-5,99,2,103
Cc1cc(-c2nn(-c3ccccc3F)cc2CN2CCN(c3ccncc3)CC2)c(C)s1,11,106,41,172*,5,185,56,112
N#Cc1c(C(F)(F)F)cc(-c2ccccc2)[nH]c1=O,-6,127*,4,122,1,106,5,107
OC(CNCCc1ccc(C(F)(F)F)cc1)COc1ccc2ccccc2c1 (stereo unspecified),15,99,2,137,-48,.,.,.
O=C1COc2ccc(C(=O)CSc3nnc(Cc4cccs4)n3-c3ccc(Cl)cc3)cc2N1,-28,55*[inhibitor],-24,65,-14,101,4,108
CN(Cc1ccc(OCC(O)CN2CCCCC2)cc1)Cc1ccnc2ccccc12 (stereo unspecified),7,106,37,148*,-9,127,30,106
Cn1c2c(c(=O)n1-c1ccccc1)CSCC2,.,.,.,.,-11,.,.,.
O=C(c1ccc(Cl)cc1)N(Cc1ccco1)C1CCS(=O)(=O)C1 (stereo unspecified),-13,2.0*[inhibitor],-32,1.0*[inhibitor],0,103,-1,104
CN(CC(=O)Nc1ccc([N+](=O)[O-])cc1Br)Cc1c(F)cccc1Cl,1,99,-4,101,-7,.,.,.
CCOC(=O)C1CCN(C(=O)CCc2nnc3ccc(N4CCC(C)CC4)nn23)CC1,-47,98,2,99,-5,.,.,.
O=C(CSc1nnc(Cc2ccccc2)o1)Nc1ccc2c(c1)OCO2,-16,90,-5,98,-2,.,.,.
COc1cc(OC)c2c(-c3ccccc3)cc(=O)oc2c1C(CCN1CCCC(C)C1)c1ccc(N(C)C)cc1 (stereo unspecified),.,112,41*,222*,1,177,47,101
CCN1/C(=C/c2ccc3cc(C)ccc3[n+]2CC)Sc2ccc3sccc3c21,.,.,.,.,-4,.,.,.
CCOC(=O)/C(C#N)=C/c1cc2ccc(C)cc2nc1Cl,0,57*[inhibitor],-2,91,-1,100,-6,99
COc1cccc(CC2(CO)CCCN(Cc3[nH]c4ccc(C)cc4c3C)C2)c1 (stereo unspecified),11,105,46,157*,1,140,24,103
Cn1c(Cc2ccc3c(c2)OCO3)nnc1SCC(=O)NC(C)(C)C,-8,65*[inhibitor],-12,64,-9,104,-2,103
O=C(CSc1nnc(CNc2cccc(Cl)c2)o1)OC1CCCCC1,-26,103,1,106,-1,.,.,.
SMILES,FID counter,MEKK3 PB1 HTS,MEKK2mut PB1 HTS,MEKK2wt PB1 HTS,dFosB act,MEKK2wt confirm,MEKK2mut confirm,MEKK3 confirm
O=C(Cn1cnc2ccccc21)N/N=C/c1ccc([N+](=O)[O-])cc1,-2,141*,3,116,-8,89,0,94
Cc1cccc(N2CCN(C(=O)c3ccncc3)CC2C)c1 (stereo unspecified),-4,98,-7,97,-2,.,.,.
Cc1cc2ncc(S(=O)(=O)c3ccccc3)c(N)n2n1,-3,113,5,107,0,.,.,.
Cn1c(Cn2cnc([N+](=O)[O-])n2)nnc1SCC(=O)Nc1ccc(Br)cc1,3,103,0,103,3,.,.,.
O=C(COC(=O)Cc1ccccc1F)Nc1ccc2c(c1)OCCO2,-6,138*,0,107,-5,101,-6,102
CCN1CCN(C(c2ccccc2)c2nnnn2Cc2ccc3c(c2)OCO3)CC1 (stereo unspecified),9,106,7,108,2,.,.,.
O=C(CSc1nncs1)NCCCc1ccccc1,-3,89,-3,90,-4,.,.,.
CCOC(=O)C1CCN(C(=O)c2cccc(NC(=O)C(CC)CC)c2)CC1,-22,81*[inhibitor],-12,81,-9,100,0,100
Cc1nc(-c2ccccc2)sc1-c1nc(-c2ccncc2)ncc1S(=O)(=O)c1ccccc1,0,.,.,.,4,.,.,.
N#C/C(=C/c1cn(CC(=O)O)c2ccccc12)C(=O)Nc1ccccc1,-28,100,5,41*[inhibitor],4,96,0,100
Cc1cc(-c2cc(N)n(-c3ccccc3)n2)c(C)n1C1CCCC1,-14,89,-34,-5.0*[inhibitor],3,99,4,102
COc1ccc(N2CC(C(=O)Nc3cccc(C)n3)CC2=O)cc1 (stereo unspecified),-10,95,-9,92,-1,.,.,.
COc1ccc(NC(=O)CSc2nnc3ccc(-c4cccnc4)nn23)cc1OC,.,.,.,.,-2,.,.,.
Cc1cccc(NC(=O)N2CCC(NC(=O)c3ccccc3C)CC2)c1,-18,2.0*[inhibitor],-17,2.0*[inhibitor],-3,96,2,105
CCOc1cc(N2CCCC2)ccc1[N+](=O)[O-],2,133*,2,107,-6,101,-6,103
Cc1cccc(OCCCC(=O)NCCc2ccccc2)c1,-18,137*,0,108,-4,105,4,104

# Source: PubChem (several laboratories)
